Several values for one entry are separate records, joined by “and”; a condition that tells them apart may be missing. Equal entries are not always repeated. A number with no mark means an inactive call. Records with an inconclusive call do not appear. Activity calls are given as the source filed them. Unless noted, the call rests on the fitted dose curve; in most records, active means well fitted curve in the direction sought with a large enough effect; inconclusive means small, poorly fitted or top-dose-only effect, or another doubt; inactive means no such curve, though single readings can be large; an effect the other way counts as inactive or inconclusive. Some results are limits rather than exact numbers.

A short description of assay [1]: Cell Viability - HepG2 (AID 433; calls by dose curve;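 further: potency means the concentration at half of the fitted maximal effect; cells exposed to compound for 40 hours; potency for ATP loss meaning cytotoxicity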). The following applies: qHTS. An outline of the steps: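 ATP luminescence (CellTiter-Glo) after 40 h compound exposure, 37 °C, HepG2, 1500 cells/well, complete medium. Normalized: DMSO = basal, 100 uM tamoxifen = 100% inhibition. AC50 via standard Hill equation.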
On the technique in general: Quantitative high-throughput screening tests each substance at several concentrations.

Assay [2] is described as follows: Cell Viability - MRC5 (AID 434; calls by dose curve;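 further: potency means the concentration at half of the fitted maximal effect; cells exposed to compound for 40 hours at 37 °C; potency reflects cytotoxicity seen as loss of intracellular ATP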). The following applies: MRC5 lung fibroblast viability, qHTS. Put shortly: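 AC50 values come from Hill-equation fits of intracellular ATP loss, measured by CellTiter-Glo luminescence. Normal lung fibroblasts (MRC5) had 40 hr compound treatment at 37 C, normalized between DMSO and 100 uM tamoxifen.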
The nature of assay [3]: Cellular Toxicity (caspase-3) HUV-EC-C (AID 656). Further: potency means the concentration at half of the fitted maximal effect.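 On caspase-3 activation: 0% = DMSO basal and 100% = 100 µM tamoxifen.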 The following applies: HUV-EC-C cells, caspase-3 activation (apoptosis); series mostly up to 92.2 µM. An outline of the steps: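 Luminescent caspase-3/7 activation (aminoluciferin substrate cleavage) in HUV-EC-C cells after 16 hr compound exposure, 37°C. Signal normalized to DMSO basal and 100 uM tamoxifen as 100%; AC50 from concentration-response fitted with the Hill equation.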

A short description of assay [4]: Cellular Toxicity (caspase-3) NIH 3T3 (AID 666).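 Further: 0% = DMSO basal and 100% = 100 µM tamoxifen stimulation.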 The following applies: NIH 3T3 caspase-3 activation, apoptosis/toxicity; series mostly up to 92.2 µM. An outline of the steps: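 Caspase-Glo 3/7 luminescence reported caspase activation in 1000 NIH 3T3 cells/well after 16 h compound exposure at 37 C. DMSO set basal and 100 uM tamoxifen set 100% stimulation; concentration-response modeled with the Hill equation for AC50.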

A short description of assay [5]: Cellular Toxicity (caspase-3) Renal Proximal Tubule (AID 667).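 Further: cells exposed to compound for 16 hours at 37 °C before detection; 0% = DMSO basal and 100% = 10 µM staurosporine.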 The settings on record: renal proximal tubule cells, primary cells freshly taken from rat, solvent-only wells 0%, staurosporine 100%; series mostly up to 91.7 µM. An outline of the steps:
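Luminescent caspase 3/7 signal from peptide-aminoluciferin cleavage measures apoptosis in freshly isolated rat kidney proximal tubule cells after 16 h compound exposure. Concentration-response data are normalized to DMSO and 10 uM staurosporine, and AC50 values come from Hill equation fits.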

A short description of assay [6]: MultiTox-Fluor Cytotoxicity Assay - LYMP1-001 - Dead Cells (AID 946). Further: potency means the concentration at half of the fitted maximal effect. The settings on record: LYMP1-001 lymphoblastoid cells, dead-cell protease fluorescence; series mostly up to 92.2 µM. An outline of the steps: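 LYMP1-001 lymphoblastoid cells (2500/well) treated 16 h at 37 C. Dead-cell protease cleavage of bis-AAF-R110 read at Ex/Em 485/520. Normalized to DMSO and 15 uM tetraoctylammonium bromide; AC50 from Hill fits.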

Assay [7] can be described thus: Cell Viability - LYMP1-003 - Assay at 24 hr (AID 963). Further: potency means the concentration at half of the fitted maximal effect. The following applies: LYMP1-003 lymphoblastoid cell viability; series mostly up to 92.2 µM. An outline of the steps:
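Concentration-response qHTS: ATP loss measured by CellTiter-Glo luminescence after 24 h compound exposure at 37 C. Cells were LYMP1-003 human lymphoblastoid, 2500 per well. AC50 derived via standard Hill equation modeling.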

Assay [8] in a line: Cell Viability - LYMP1-003 - Assay at 40 hr (AID 964). Further: nearly all actives have a fitted effect of over 60% in size. Further: potency means the concentration at half of the fitted maximal effect. The following applies: LYMP1-003 lymphoblastoid viability; series mostly up to 92.2 µM. An outline of the steps:
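Viability is taken as cellular ATP, read by CellTiter-Glo luminescence after 40 h of compound exposure at 37 C. Cells: human lymphoblastoid line LYMP1-003 at 2500/well; AC50 values derived by Hill-equation fitting of concentration-response data.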

Assay [9] is described as follows: Cell Viability - LYMP2-009 (AID 968). Further: nearly all actives have a fitted effect of over 55% in size. Further: potency means the concentration at half of the fitted maximal effect. The settings on record: LYMP2-009 lymphoblastoid cell viability; series mostly up to 92.2 µM.
Assay [10] in a line: Cell Viability - LYMP2-013 (AID 970). Further: nearly all actives have a fitted effect of over 55% in size. Further: potency means the concentration at half of the fitted maximal effect. The settings on record: LYMP2-013 lymphoblastoid cells viability; series mostly up to 92.2 µM. An outline of the steps: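 qHTS cytotoxicity: ATP-dependent luminescence (CellTiter-Glo, 30 min room temperature) read after 24 h compound exposure at 37 C of 2500 LYMP2-013 lymphoblastoid cells per well. Concentration-response fitted with Hill equation to give AC50.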

A short description of assay [11]: Cell Viability - LYMP2-017 (AID 972).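 Further: cells exposed to compound for 24 hours at 37 °C; nearly all actives have a fitted effect of over 55% in size.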 Further: potency means the concentration at half of the fitted maximal effect. The settings on record: LYMP2-017 lymphoblastoid cell viability; series mostly up to 92.2 µM. An outline of the steps: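 CellTiter-Glo luminescence (cellular ATP, 30 min RT) measured cytotoxicity after 24 hr compound treatment at 37 C. Cells were a human lymphoblastoid line, LYMP2-017, plated at 2500/well and incubated 5 hr first; concentration-response fitted with Hill equation for AC50.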

Assay [12] is described as follows: Cell Viability - LYMP2-025 (AID 976). Further: potency means the concentration at half of the fitted maximal effect. The following applies: LYMP2-025 lymphoblastoid cell viability; series mostly up to 92.2 µM. Put shortly: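 Cytotoxicity read as loss of intracellular ATP (luciferase luminescence) after 24 h compound treatment at 37 C. Uses LYMP2-025 lymphoblastoid cells in 1536-well format; Hill-equation modelling gives AC50; tetraoctylammonium bromide as positive control.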

Assay [13] is described as follows: Cell Viability - LYMP2-006 (AID 978).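 Further: cells exposed to compound for 24 hours; nearly all actives have a fitted effect of over 60% in size.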 Further: potency means the concentration at half of the fitted maximal effect. The following applies: LYMP2-006 lymphoblastoid cell viability, qHTS; series mostly up to 92.2 µM. An outline of the steps:
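qHTS, 1536-well; 2500 cells/well, 5 hr 37 C; cpd 24 hr 37 C; CellTiter-Glo 30 min RT; luminescence. Tetraoctylammonium bromide pos. ctrl. AC50 via Hill eqn.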

Assay [14] is described as follows: Cell Viability - LYMP2-007 (AID 979).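 Further: cells exposed to compound for 24 h before reading; nearly all actives have a fitted effect of over 60% in size.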 Further: potency means the concentration at half of the fitted maximal effect. The settings on record: LYMP2-007 lymphoblastoid cell viability; series mostly up to 92.2 µM. Put shortly:
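AC50 values come from Hill-equation fits of luminescent intracellular ATP (CellTiter-Glo, 30 min, room temperature) following 24 h compound exposure at 37 C. Cells: LYMP2-007 lymphoblastoid line, 2500 per well, in complete culture medium.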

The nature of assay [15]: Cell Viability - LYMP2-010 (AID 981).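 Further: cells exposed to compound for 24 hours at 37 °C; nearly all actives have a fitted effect of over 55% in size.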 Further: potency means the concentration at half of the fitted maximal effect. The following applies: LYMP2-010 lymphoblastoid cell viability, qHTS; series mostly up to 92.2 µM. Put shortly: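 CellTiter-Glo ATP luminescence measured cytotoxicity after 24 h compound exposure at 37 C. LYMP2-010 cells were seeded at 2500/well, with tetraoctylammonium bromide as control; concentration-response curves gave AC50 values by the Hill equation.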

Assay [16] can be described thus: Cell Viability - LYMP1-002 - Assay at 24 hr (AID 993). Further: potency means the concentration at half of the fitted maximal effect. The settings on record: LYMP1-002 lymphoblastoid cells viability; series mostly up to 92.2 µM. An outline of the steps:
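qHTS cytotoxicity at 24 h: CellTiter-Glo ATP luminescence in lymphoblastoid line LYMP1-002 incubated with compound at 37 °C. Concentration-response modeled with the Hill equation for AC50; tetraoctylammonium bromide served as positive control.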

Assay [17] can be described thus: Cell Viability - LYMP1-002 - Assay at 40 hr (AID 994). Further: nearly all actives have a fitted effect of over 60% in size. Further: potency means the concentration at half of the fitted maximal effect. The settings on record: LYMP1-002 lymphoblastoid cell viability; series mostly up to 92.2 µM. An outline of the steps:
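Cytotoxicity was read as loss of cellular ATP (CellTiter-Glo luminescence) after 40 hr compound exposure at 37 C of 2500 LYMP1-002 lymphoblastoid cells per well. Concentration-response data were fitted with the standard Hill equation to give AC50.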

Assay [18] can be described thus: qHTS assay for small molecule agonists of the antioxidant response element (ARE) signaling pathway measured by Nrf2-dependant transcriptional activity - cell viability counter screen (AID 720653; active means well fitted curve in the direction sought with a large enough effect in the repeat runs; an effect the other way counts as inactive or inconclusive; further: on the % scale 0 is the no-effect control and ±100 the full control effect). The following applies: ARE-bla HepG2 viability, CellTiter-Glo ATP luminescence, 16 h; max response: hits give low values. An outline of the steps: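 Cytotoxicity counter screen: intracellular ATP quantified by CellTiter-Glo luminescence in the same ARE-bla HepG2 plates, after 16 h compound exposure and a 2 h beta-lactamase substrate step.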

The nature of assay [19]: qHTS assay for cell viability of HEK293 cells (AID 743288). Further: nearly all actives have a fitted effect of over 50% in size. Further: potency means the concentration at half of the fitted maximal effect. On max response: on the % scale 0 is the no-effect control and ±100 the full control effect. The settings on record: ATP luminescence (CellTiter-Glo), 18 h; max response: hits give low values. An outline of the steps: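 ATP luminescence (CellTiter-Glo) reports metabolically competent cell number after parental HEK293 cells, 2,000/well, were treated with DMSO-dissolved compounds for 18 h at 37 C; reagent incubation 30 min, room temperature.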

Assay [20] in a line: qHTS assay for cell viability of the p53RE-bla HCT-116 cell line (AID 743292). Further: nearly all actives have a fitted effect of over 55% in size. Further: potency means the concentration at half of the fitted maximal effect. The following applies: p53RE-bla HCT-116 viability, ATP luminescence, 16 h; series mostly up to 95 µM. Put shortly:
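Readout: CellTiter-Glo luminescence after 30 min RT. Treatment: compounds in DMSO, 16 h, 37 C. Cells: CellSensor p53RE-bla HCT-116, 4,000/well, preincubated 5 h.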

`CN1[C@H]2CC(OC(=O)[C@H](CO)c3ccccc3)C[C@H]1[C@H]1O[C@H]12` (stereo partly drawn): the Potency in [1] and in assay [2] was more than 92 µM throughout. In addition, the Potency entry in assay [3], in [4], in [6], in [7], in assay [8] and in assay [9] was “inactive” throughout. Besides, the Potency entry in [10], in assay [11], in [12], in assay [13], in assay [14] and in assay [15] was “inactive” in each case. Also, the Potency result in assay [16], in assay [17] and in assay [20] was “inactive” in each case. Further, the outcome in [5] was inactive. For the same compound, the max response in [18] is 0.433% and 4.93%; in [19] it was -2.2% and 1.37%.
Regarding `O=C(OCC(COC(=O)c1ccccc1)(COC(=O)c1ccccc1)COC(=O)c1ccccc1)c1ccccc1`, the Potency in assay [1] and in assay [2] was more than 92 µM throughout. Besides, the Potency result in assay [3], in [4], in [6], in assay [7], in assay [8] and in assay [9] was “inactive” each time. Also, the Potency result in assay [10], in assay [11], in [12], in assay [13], in [14] and in [15] was “inactive” each time. For the same compound, the Potency result in assay [16], in assay [17] and in assay [20] was “inactive” in each case. Moreover, the call in assay [5] was inactive. Further, the values for the max response in assay [18] and in [19] were 3.26% and -3%, respectively.
Regarding `Cc1cccc(O)c1C`, the Potency in assay [1] and in assay [2] was more than 92 µM in each case. In addition, the Potency result in assay [3], in assay [4], in assay [6], in assay [7], in [8] and in assay [9] was “inactive” throughout. The Potency entry in assay [10], in assay [11], in assay [12], in assay [13], in assay [14] and in assay [15] was “inactive” throughout. Also, the Potency result in [16], in [17] and in [20] was “inactive” in each case. Moreover, the call in assay [5] was inactive. The max response is -1.51% in assay [18] and -3.02% in [19].
On to `Cc1cc(O)c(C(C)(C)C)cc1Sc1cc(C(C)(C)C)c(O)cc1C`, for which the Potency is 32.3 µM (active) in [1]; 40.2 µM (active) in assay [2]; 50.1 µM (active) in assay [3]; 31.6 µM (active) in [6]; 39.8 µM (active) in assay [7]; 39.8 µM (active) in assay [8]. The Potency is 50.1 µM (active) in assay [9]; 31.6 µM (active) in assay [10]; 50.1 µM (active) in assay [11]; 39.8 µM (active) in assay [12]; 31.6 µM (active) in [13]; 31.6 µM (active) in assay [14]. Further, the Potency in [15] was 31.6 µM (active); in [16] it was 31.6 µM (active); in assay [17], 39.8 µM (active); in assay [19], 70.8 µM (active) and 50.1 µM (active); in [20], 28.2 µM (active) and 25.1 µM (active). Also, the Potency result in assay [4] was “inactive”.
